Screens from PubChem BioAssay.
TbPYK inhibitor: inhibitors of Trypanosoma brucei pyruvate kinase | TbPYK enzyme, Kinase-Glo Plus ATP luminescence, 45 min | Potency, µM (series often up to 76.8 µM), most hits filed as inhibitors | 410,000 tested, 0.12% active | AID 624173; also: nearly all actives have a fitted effect of over 50% in size
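Activity of T. brucei pyruvate kinase was followed by Kinase-Glo Plus luminescence after the enzyme reacted 45 min at room temperature with 130 uM ADP (final) and substrate. Test compounds were added before ADP at multiple concentrations.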
CHX counter: affects cycloheximide protein synthesis inhibition readout, counter-screen; cell reporter, cycloheximide protein synthesis inhibition counterscreen; max response, %; 300,000 tested, 12% active; in the data active = max response mostly above about 13%, no sharp cut-off; inactive = mostly below about 14%; also: read at 38.3 µM for the half of the compounds with a filed dose
Sm TGR block: inhibitors of Schistosoma mansoni thioredoxin glutathione reductase | Q962Y6 | purified TGR, DTNB reduction, TNB absorbance 405 nm | Potency, µM (top dose mostly 114 µM), actives largely listed as inhibitors | 360,000 tested, 3% active; also: nearly all actives have a fitted effect of over 60% in size
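First, TGR (20 nM dispensed) and NADPH were mixed with compound. Second, a 15 min room-temperature incubation followed. Third, further NADPH and then DTNB were added to start the reaction. Finally, TNB absorbance was monitored kinetically.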
LmPK inh: blocks Leishmania mexicana pyruvate kinase activity; AID 1721; Potency, µM (titrated, usually from 57.5 µM), most hits filed as inhibitors; Q27686; 290,000 tested, 0.37% active; purified LmPK, Kinase-Glo ATP luminescence, 1 h
Target sequence (Q27686 whole entry, looked up): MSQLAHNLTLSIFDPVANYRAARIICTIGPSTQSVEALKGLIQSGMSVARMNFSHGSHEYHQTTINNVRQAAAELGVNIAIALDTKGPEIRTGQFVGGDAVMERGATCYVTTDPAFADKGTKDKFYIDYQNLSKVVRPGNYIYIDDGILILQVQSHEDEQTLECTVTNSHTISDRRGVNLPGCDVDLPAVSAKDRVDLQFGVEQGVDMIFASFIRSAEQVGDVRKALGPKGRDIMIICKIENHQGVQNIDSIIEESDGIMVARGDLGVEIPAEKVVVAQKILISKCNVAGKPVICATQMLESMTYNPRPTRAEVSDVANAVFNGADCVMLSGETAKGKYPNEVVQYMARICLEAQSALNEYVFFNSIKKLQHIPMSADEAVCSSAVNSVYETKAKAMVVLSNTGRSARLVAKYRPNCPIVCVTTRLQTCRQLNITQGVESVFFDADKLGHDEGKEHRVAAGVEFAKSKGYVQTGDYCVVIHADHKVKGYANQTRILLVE
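In 50 mM imidazole pH 7.2 with 7 mM MgCl2, LmPK (0.1 nM) turned over PEP (0.5 mM) and ADP (0.1 mM) for 1 h at room temperature. Luciferase read-out of ATP.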
Shiga inhibitor: blocks Shiga toxin action in Vero cells; inhibition, % at 38.7 µM; Vero cells, Shiga toxin protein synthesis inhibition reporter; 290,000 tested, 9.2% active; AID 2315; in the data active = inhibition mostly above about 28%, no sharp cut-off; inactive = mostly below about 43%
Giardia FBPA inh: Giardia lamblia aldolase inhibition; purified Giardia FBPA; Potency, µM (top dose mostly 59.6 µM), actives largely listed as inhibitors; 290,000 tested, 0.71% active; AID 2451; also: nearly all actives have a fitted effect of over 55% in size
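Giardia FBPA (40 nM reagent) was preincubated 10 min at RT with compound (up to 57.5 uM final), then substrate plus GAPDH/TPI/NAD/arsenate coupling system with diaphorase/resazurin was added; resorufin fluorescence (525/598 nm) was read after 20 min.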
Hits are given with their value; n = inactive; u = inconclusive; x = not tested or not shown; [ ] = remark or other dose. Only a selection was taken, and hits are over-represented in it overall. Unless noted, calls follow the shape of the dose curve; as a rule, active = well fitted curve in the direction sought with a large enough effect; inconclusive = small, poorly fitted or top-dose-only effect, or another doubt; inactive = no such curve, though single readings can be large; an effect the other way counts as inactive or inconclusive.

SMILES | TbPYK inhibitor | CHX counter | Sm TGR block | LmPK inh | Shiga inhibitor | Giardia FBPA inh
O=C(O)c1ccc(/C=N/Nc2ccc(C(F)(F)F)cn2)cc1 | n | 35 | n | n | 84 | n
CC(C)Sc1nc2ccc(N3C(=O)C4CCCCC4C3=O)cc2s1 (centres undefined) | n | 23.8 | n | n | n | n
CCc1ccc2[nH]c(=O)c(C(c3nnnn3CC3CCCO3)N3CCN4CCCC4C3)cc2c1 (centres undefined) | n | n | u | n | n | n
COc1ccc(CCNC(=O)c2nnn(-c3ccc4c(c3)OCCO4)c2N)cc1OC | n | 70 | n | n | 151 | n
COc1ccc(C(=O)NN/C(C)=C/C(=O)c2ccccc2)cc1 | n | 11 | n | n | n | n
Fc1ccccc1SCc1nnc(-c2ccccc2Br)o1 | 32µM | 53 | n | n | 141 | n
O=C(Nc1nc(-c2nc3ccccc3s2)cs1)C1CC1 | n | 63 | n | n | 85 | n
Cc1ccc(NC(=O)CSc2nc3ccccc3c3nc(CCn4c(C)nc5ccccc54)nn23)cc1F | n | x | n | x | x | x
COc1ccc(NC(=O)CCOc2ccccc2)cc1 | n | 65 | n | n | 117 | n
CN(C)S(=O)(=O)c1cccc(NC(=O)CCCSc2ccccc2)c1 | n | n | n | n | n | n
NC(=O)c1c(NC(=O)c2noc3c2CCCC3)sc2c1CCCC2 | n | x | n | x | x | x
OC[C@H]1O[C@@H](n2cnc3c(NCc4ccccc4)ncnc32)[C@H](O)[C@@H]1O | x | x | x | x | x | n
COc1ccc(OC)c(C(O)c2ncc(-c3ccccc3OC)[nH]2)c1 (centres undefined) | n | x | x | x | x | x
O=[N+]([O-])c1ccc(N2CCN(c3ccccn3)CC2)c(Cl)c1 | n | n | n | n | 59 | n
O=C(O)c1ccc(N/C(=N\S(=O)(=O)c2ccc(Cl)cc2)c2ccccc2)cc1 | n | n | n | n | n | n
Cc1ccc(SC2=C(Sc3ccc(C)cc3)C(=O)c3ccccc3C2=O)cc1 | u | 28 | u | u | 37 | u
CNC(=O)N(O)C1N(/N=C/c2ccc(C)cc2)C(=S)SC1(C)C (centres undefined) | n | n | n | n | n | u
CN1CCN(NC(=O)c2ccc(Br)s2)CC1 | n | n | n | n | n | n
COC(=O)c1c(NC(=O)c2ccco2)sc2c1CCN(C(C)C)C2 | n | n | n | n | n | n
NC(=O)Cc1ccc(C(=O)c2ccc(F)cc2)s1 | n | 25.4 | n | n | n | n
Cc1nc2c(-c3ccc(Cl)cc3)cnn2c(N)c1-c1ccc(F)cc1 | n | 64 | n | n | 138 | n
CCOC(=O)CNC(=O)N1CCc2cc(S(=O)(=O)N3CCC(C)CC3)ccc21 | n | x | n | x | x | x
Cc1cccc(OCCCCn2nnc3sc4c(c3c2=O)CCC(C)C4)c1 (centres undefined) | n | x | n | x | x | x
CCOC(=O)c1c(C)oc2nc(C)nc(NCc3ccc(F)cc3)c12 | n | x | n | x | x | x
CCOc1ccccc1NC(=O)/C=C/C(N)=O | n | n | 3.98µM | n | n | n
SMILES | TbPYK inhibitor | CHX counter | Sm TGR block | LmPK inh | Shiga inhibitor | Giardia FBPA inh
CCOc1ccc2nc(-c3ccccc3)nc(SCC(=O)OC)c2c1 | n | n | n | n | x | n
CC(=O)c1ccc(OCC(=O)N(C2CCCCC2)C2CCS(=O)(=O)C2)cc1 (centres undefined) | n | x | n | x | x | x
COc1ccc(S(=O)(=O)Nc2ccc(O)c3ccccc23)cc1 | n | n | 20µM | n | n | n
CCc1nc(Nc2ccccc2F)c2oc3ccccc3c2n1 | n | n | n | n | n | n
COc1ccc(OC)c(NC(=O)Cn2c(=O)n(-c3ccc(Cl)cc3)c(=O)c3c(C)c(C)sc32)c1 | n | x | n | x | x | x
C=C1CCC2[C@](C)(CO)[C@H](O)CC[C@@]2(C)[C@@H]1/C=C/C1=CCOC1=O (some centres undefined) | n | x | u | x | x | x
O=C(CC(c1ccc(F)cc1)c1ccco1)N1CCCC1 (centres undefined) | n | n | 14.1µM | n | n | n
C/C(=N\NC(=O)c1cc(Br)ccc1O)c1ccccn1 | n | 27.7 | n | n | 40.6 | n
C/C=C/COC(=O)c1[nH]c2c(c1C)C(=O)CC(c1ccco1)C2 (centres undefined) | n | n | 50µM | n | n | n
Cc1cccc(OCCN2CCOCC2)c1C | n | n | u | n | n | u
C=CCn1c(=O)c(C(=O)Nc2ccccc2C)c(O)c2ccccc21 | n | 19 | n | n | n | n
O=C(Nc1ccc(Cl)cc1)c1ccc(Br)cc1F | n | 44 | n | n | 86 | n
COc1cc(/C=N/Nc2ccc(Cl)c(C(=O)O)c2)ccc1OC(=O)c1cccs1 | n | n | n | n | n | n
O=C(NCc1cccs1)c1ccncc1 | n | n | n | n | n | n
O=C(O)C1CC[C@@](C(=O)O)(c2ccccc2)c2ccccc21 (some centres undefined) | x | x | x | x | x | n
CC1C(=O)NN=C1C(=O)N/N=C\c1ccc(O)cc1O (centres undefined) | n | 24 | n | u | n | n
CCOC(=O)CSc1cc(C)c(C#N)c2nc3ccccc3n12 | n | n | 2.51µM | n | n | n
O=C(Nc1ccc(Cc2ccncc2)cc1)c1ccco1 | n | 24 | n | n | 81 | n
CCOC(=O)C1CCN(C(=O)CC(C)c2ccccc2)CC1 (centres undefined) | n | n | n | n | n | n
O=c1cc(-c2ccccc2)n2c(SCc3ccc([N+](=O)[O-])cc3)nnc2[nH]1 | n | x | n | x | x | x
CC(NC(=O)COC(=O)C12CC3CC(CC(O)(C3)C1)C2)c1ccccc1 (centres undefined) | n | x | x | x | x | x
CCOc1ccc2nc(NC(=O)Cn3[nH]c(=O)c4ccccc4c3=O)sc2c1 | n | 40.6 | n | n | 53.5 | n
O=C(COc1ccc(F)cc1)Nc1ccc2c(c1)OCCO2 | n | 44 | n | n | 70 | n
CCOC(=O)[C@H]1[C@H]2COc3ccc(Br)cc3[C@@H]2N2C(=O)CN(Cc3ccco3)C(=O)[C@@]12C | n | x | 31.6µM | x | x | x
COc1ccc(CNc2cc(-c3cccc(NS(C)(=O)=O)c3)ncn2)c(OC)c1 | x | x | x | x | x | n
OC(c1ccccc1)c1nc2ccccc2[nH]1 (centres undefined) | n | n | n | n | x | n
Cc1nc2ccc(NC(=O)CCC3CCCC3)cc2s1 | n | 45 | n | n | 97 | n
CN(C)c1nc(N)nc(/C(C#N)=C/C2CC3C=CC2C3)n1 (centres undefined) | n | n | 40µM | n | n | u
COc1ccc(CNc2cc(C)ccn2)cc1 | n | 37.5 | n | n | 97.3 | n
O=C(NCc1ccc(F)cc1)c1cc(-c2cccs2)on1 | n | 25.7 | n | n | n | n
